From paper PMC5540273 (PLoS ONE, 2017)

Assays:
Conditions in all cases: concentration: 1 μM, replicates: in singlicate; n = 1
SRPK1 = test system: SRPK1
SRPK2 = test system: SRPK2
SRPK3 = test system: SRPK3
STK16 = test system: STK16
STK33 = test system: STK33
STK35 = test system: STK35
STK36 = test system: STK36
STK39 = test system: STK39
SYK = test system: SYK
SgK110 = test system: SgK110
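Also: KINOMEscan kinase panel screen.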

Row | SMILES | %Inh (SRPK1) [%] | %Inh (SRPK2) [%] | %Inh (SRPK3) [%] | %Inh (STK16) [%] | %Inh (STK33) [%] | %Inh (STK35) [%] | %Inh (STK36) [%] | %Inh (STK39) [%] | %Inh (SYK) [%] | %Inh (SgK110) [%]
1 | Cc1ccc(-c2ccc3c(ccc4sc5c(c43)NC[C@@H](C)N=C5N(C)C)n2)cn1 | 0 | 6 | 25 | 0 | 0 | 0 | 0 | 0 | 0 | 14
2 | COc1cc2nccc(Nc3cccc(Oc4ccccc4)c3)c2cc1OC.Cl [GW284543] | 65 | 0 | 0 | 0 | 0 | 0 | 0 | 1 | 37 | 0
3 | Cc1c(Cn2c(C)nn3c(=O)cc(N4CCO[C@H](C)C4)nc23)cccc1C(F)(F)F [GSK2373690] | 0 | 0 | 0 | 6 | 0 | 2 | 0 | 32 | 25 | 2
4 | O=C(Nc1n[nH]c2cc(-c3ccccc3F)ccc12)C1CC1 [SB-733371] | 10 | 0 | 38 | 0 | 0 | 11 | 0 | 2 | 17 | 0
5 | COc1cc2ncn(-c3cc(OCc4ccncc4)c(C(N)=O)s3)c2cc1OC [GSK336313] | 23 | 0 | 0 | 25 | 0 | 0 | 0 | 4 | 26 | 0
6 | CN1C(=O)C(Nc2cc(Cl)c(O)c(Cl)c2)=C(c2ccc(Cl)cc2)C1=O [SB-404321] | 0 | 0 | 96.2 | 0 | 0 | 0 | 19 | 0 | 0 | 0
7 | O=c1cc(N2CCOCC2)nc2n(Cc3ccc(F)c(Cl)c3)ccn12 [GSK2297099] | 0 | 0 | 0 | 24 | 0 | 0 | 0 | 0 | 7 | 8
8 | Cc1ccc(Oc2ccc(Nc3ncnc4cc[nH]c34)cc2C)cn1 | 0 | 0 | 0 | 27 | 0 | 0 | 13 | 15 | 11 | 0
9 | COc1cc2ncn(-c3cc(OCc4ccncc4Br)c(C(N)=O)s3)c2cc1OC [GW854278] | 44 | 0 | 28 | 14 | 6 | 0 | 1 | 0 | 20 | 0
10 | COc1cc2ncn(-c3cc(OCc4ccc(S(C)(=O)=O)cc4)c(C(N)=O)s3)c2cc1OC [GW869979] | 25 | 0 | 13 | 2 | 27 | 0 | 0 | 0 | 0 | 0
11 | Cl.NS(=O)(=O)c1cccc(Nc2cc(-c3ccc(F)cc3)n[nH]2)c1 [GW824645] | 0 | 0 | 2 | 18 | 0 | 0 | 0 | 0 | 3 | 0
12 | Nc1ncnc2c1ncn2-c1cccc(F)c1 [SKF-97560] | 16 | 0 | 0 | 6 | 6 | 0 | 4 | 0 | 25 | 5
13 | Fc1cccc(CSc2nnc(-c3ccc4c(c3)CCO4)o2)c1 | 1 | 0 | 16 | 0 | 6 | 0 | 16 | 16 | 0 | 13
14 | COC(=O)c1c(-c2ccccc2)c2cc(Br)ccc2c(=O)n1Cc1ccc(NC(=O)CCC(=O)O)cc1 | 0 | 10 | 20 | 15 | 0 | 0 | 8 | 14 | 0 | 0
15 | COc1cc(Nc2ccnc3ccc(C(F)(F)F)cc23)cc(OC)c1OC [GW577382] | 0 | 0 | 0 | 0 | 15 | 0 | 0 | 16 | 37 | 0
16 | COC(=O)c1c(-c2ccccc2)c2cc(Br)ccc2c(=O)n1Cc1ccc(S(C)(=O)=O)cc1 | 0 | 0 | 1 | 38 | 2 | 0 | 10 | 2 | 0 | 6
17 | Nc1n[nH]c2ncc(-c3ccccc3)cc12 [SB-517081] | 0 | 12 | 12 | 22 | 0 | 0 | 0 | 0 | 8 | 0
18 | Cc1cccc(-c2cc(-c3c[nH]nc3-c3ccccn3)ccn2)c1 [GW679395] | 3 | 0 | 0 | 21 | 0 | 0 | 64 | 30 | 16 | 64
